Source: PubChem BioAssay AID1159580 (chemical genetic matrix, 2015)
Out of some 5,500 compounds screened, about 2,000 (36%) were called active. Not shown: some 18% with an inconclusive outcome. No stated cut-off is given here; in the data, active means normalized growth mostly below about 0.91 (no sharp cut-off); inconclusive means no clear call, values can overlap the other calls; inactive means mostly above about 0.92. The list shows a part of the results.

Assay: chemical genetic growth profiling, strain panel (AID 1159580);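 further: tested at 20 µM; growth read once vehicle control cultures reached saturation at 30 °C; 1 = growth at the plate median or of vehicle wells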
Conditions: S. cerevisiae deletion strains, growth OD

Measured: normalized growth

CN1CCc2cc3c(cc2[C@H]1C1OC(=O)c2c1ccc1c2OCO1)OCO3 (stereo not given in full)
inactive: locus YAL021C, strain ccr4, stronger effect = lower value 1.01 | locus YAL026C, strain drs2, stronger effect = lower value 0.989 | locus YAL030W, strain snc1, stronger effect = lower value 0.982 | locus YBL061C, strain skt5, stronger effect = lower value 0.982 | locus YBR009C, strain hhf1, stronger effect = lower value 0.989 | locus YBR023C, strain chs3, stronger effect = lower value 0.972 | locus YBR171W, strain sec66, stronger effect = lower value 0.997 | locus YBR231C, strain swc5, stronger effect = lower value 0.993 | locus YBR279W, strain paf1, stronger effect = lower value 0.993 | locus YCL011C, strain gbp2, stronger effect = lower value 0.985 | locus YCL016C, strain dcc1, stronger effect = lower value 0.981 | locus YCL061C, strain MRC1, stronger effect = lower value 0.993 | locus YCL069W, strain vba3, stronger effect = lower value 0.986 | locus YCR088W, strain abp1, stronger effect = lower value 0.98 | locus YDL005C, strain med2, stronger effect = lower value 0.988 | locus YDL040C, strain nat1, stronger effect = lower value 0.99 | locus YDR001C, strain nth1, stronger effect = lower value 0.986 | locus YDR069C, strain doa4, stronger effect = lower value 0.974 | locus YDR137W, strain rgp1, stronger effect = lower value 0.971 | locus YDR159W, strain sac3, stronger effect = lower value 0.976 | locus YDR195W, strain ref2 0.957 | locus YDR297W, strain sur2, stronger effect = lower value 0.987 | locus YDR334W, strain swr1, stronger effect = lower value 0.981 | locus YDR335W, strain msn5, stronger effect = lower value 0.996 | locus YDR392W, strain spt3, stronger effect = lower value 0.905 | locus YEL003W, strain gim4, stronger effect = lower value 0.991 | locus YEL037C, strain rad23, stronger effect = lower value 0.971 | locus YEL061C, strain CIN8 (second series), stronger effect = lower value 0.973 | locus YER015W, strain faa2, stronger effect = lower value 0.982 | locus YER016W, strain bim1, stronger effect = lower value 0.989 | locus YER111C, strain swi4, stronger effect = lower value 0.991 | locus YER155C, strain BEM2 (second series), stronger effect = lower value 0.968 | locus YFR010W, strain ubp6, stronger effect = lower value 0.977 | locus YGL167C, strain pmr1, stronger effect = lower value 0.98 | locus YGL173C, strain kem1, stronger effect = lower value 0.988 | locus YGL227W, strain vid30, stronger effect = lower value 0.976 | locus YGL240W, strain doc1, stronger effect = lower value 0.983 | locus YGL253W, strain hxk2, stronger effect = lower value 0.987 | locus YHR013C, strain ard1, stronger effect = lower value 0.959 | locus YHR027C, strain rpn1, stronger effect = lower value 0.993 | locus YHR030C, strain SLT2, stronger effect = lower value 0.985 | locus YHR079C, strain IRE1, stronger effect = lower value 0.989 | locus YHR142W, strain chs7, stronger effect = lower value 1.01 | locus YJL092W, strain hpr5, stronger effect = lower value 0.991 | locus YJL095W, strain BCK1 (second series), stronger effect = lower value 0.988 | locus YJL095W, strain BCK1, stronger effect = lower value 0.987 | locus YJL115W, strain asf1, stronger effect = lower value 0.983 | locus YJL129C, strain trk1, stronger effect = lower value 0.975 | locus YJL154C, strain vps35, stronger effect = lower value 0.985 | locus YJL164C, strain tpk1, stronger effect = lower value 1.01 | locus YJL166W, strain qcr8, stronger effect = lower value 0.999 | locus YJL187C, strain SWE1, stronger effect = lower value 0.986 | locus YJR066W, strain TOR1, stronger effect = lower value 0.93 | locus YKL160W, strain elf1, stronger effect = lower value 1.01 | locus YKR026C, strain gcn3, stronger effect = lower value 0.979 | locus YKR091W, strain srl3, stronger effect = lower value 0.99 | locus YLL001W, strain dnm1, stronger effect = lower value 0.987 | locus YLL026W, stronger effect = lower value 0.983 | locus YLL041C, strain sdh2, stronger effect = lower value 0.994 | locus YLR027C, strain aat2, stronger effect = lower value 0.976 | locus YLR113W, strain HOG1, stronger effect = lower value 0.987 | locus YLR221C, strain rsa3, stronger effect = lower value 0.989 | locus YLR258W, strain gsy2, stronger effect = lower value 0.988 | locus YLR262C, strain YPT6 (second series), stronger effect = lower value 0.97 | locus YLR320W, strain mms22, stronger effect = lower value 0.993 | locus YLR342W, strain FKS1, stronger effect = lower value 0.983 | locus YLR357W, strain rsc2, stronger effect = lower value 0.997 | locus YLR370C, strain arc18, stronger effect = lower value 0.983 | locus YLR384C, strain iki3, stronger effect = lower value 0.976 | locus YML120C, strain ndi1, stronger effect = lower value 0.981 | locus YMR058W, strain fet3, stronger effect = lower value 0.969 | locus YMR125W, strain sto1, stronger effect = lower value 0.973 | locus YMR129W, stronger effect = lower value 0.995 | locus YMR205C, strain PFK2, stronger effect = lower value 0.98 | locus YMR231W, strain pep5, stronger effect = lower value 0.987 | locus YNL071W, strain lat1, stronger effect = lower value 0.989 | locus YNL183C, strain NPR1, stronger effect = lower value 0.94 | locus YNL209W, strain ssb2, stronger effect = lower value 0.985 | locus YNL248C, strain rpa49, stronger effect = lower value 0.993 | locus YNL322C, strain KRE1 (second series), stronger effect = lower value 0.987 | locus YNR049C, strain mso1, stronger effect = lower value 0.99 | locus YOR001W, strain rrp6, stronger effect = lower value 1.01 | locus YOR070C, strain gyp1, stronger effect = lower value 0.973 | locus YOR080W, strain dia2, stronger effect = lower value 0.994 | locus YOR083W, strain WHI5, stronger effect = lower value 1.01 | locus YOR106W, strain vam3, stronger effect = lower value 0.99 | locus YOR231W, strain MKK1, stronger effect = lower value 0.977 | locus YOR265W, strain rbl2, stronger effect = lower value 0.99 | locus YOR270C, strain vph1, stronger effect = lower value 0.947 | locus YOR290C, strain snf2, stronger effect = lower value 0.974 | locus YPL051W, strain arl3, stronger effect = lower value 1 | locus YPL078C, strain atp4, stronger effect = lower value 1.01 | locus YPL106C, strain sse1, stronger effect = lower value 0.967 | locus YPL240C, strain hsp82, stronger effect = lower value 0.996 | locus YPL256C, strain CLN2, stronger effect = lower value 0.968
